# From the supplement of paper PMC10849652
# Targets with a hit are over-represented here; the source holds about 7,900 in all. About 0.6% of all pairs of compound and target were hits. A number with no mark means an inactive call.
# Compound: CN1CCN(CCOc2cc(OC3CCOCC3)c3c(Nc4c(Cl)ccc5c4OCO5)ncnc3c2)CC1 [saracatinib]
# Assay: log2 fold change, soluble protein after heating vs DMSO (PISA); higher = thermal stabilisation; K562 cells, 10 uM, 30 min; active = over 0.2 and 3.5 SD of the protein, either way, in both replicates (recomputed)
# Method in brief: (§1)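 Soluble protein was defined as the supernatant after 21,000xg for 90 min. It came from K562 cells at 2×10^6 cells/mL given 10 μM compound for 30 min, heated in aliquots for 3 min across 48°C-58°C, pooled, and extracted in PBS with 0.5% NP-40 at 4°C, and was quantified by TMTpro 16plex LC-MS/MS with equalised channel sums. Thermal stability against control samples, from duplicates, is reported as log2 fold change.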
# Sequence of UniProt P15559 (P15559 whole entry, looked up): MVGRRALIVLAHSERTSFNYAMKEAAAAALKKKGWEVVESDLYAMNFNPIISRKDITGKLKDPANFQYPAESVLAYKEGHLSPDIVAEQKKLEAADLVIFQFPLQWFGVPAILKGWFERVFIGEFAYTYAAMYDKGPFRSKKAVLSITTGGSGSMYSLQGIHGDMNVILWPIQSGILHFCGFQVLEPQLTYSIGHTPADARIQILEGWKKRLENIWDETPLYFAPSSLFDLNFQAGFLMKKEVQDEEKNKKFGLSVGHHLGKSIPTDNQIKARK
# Sequence of UniProt Q9NWU1 (Q9NWU1 whole entry, looked up): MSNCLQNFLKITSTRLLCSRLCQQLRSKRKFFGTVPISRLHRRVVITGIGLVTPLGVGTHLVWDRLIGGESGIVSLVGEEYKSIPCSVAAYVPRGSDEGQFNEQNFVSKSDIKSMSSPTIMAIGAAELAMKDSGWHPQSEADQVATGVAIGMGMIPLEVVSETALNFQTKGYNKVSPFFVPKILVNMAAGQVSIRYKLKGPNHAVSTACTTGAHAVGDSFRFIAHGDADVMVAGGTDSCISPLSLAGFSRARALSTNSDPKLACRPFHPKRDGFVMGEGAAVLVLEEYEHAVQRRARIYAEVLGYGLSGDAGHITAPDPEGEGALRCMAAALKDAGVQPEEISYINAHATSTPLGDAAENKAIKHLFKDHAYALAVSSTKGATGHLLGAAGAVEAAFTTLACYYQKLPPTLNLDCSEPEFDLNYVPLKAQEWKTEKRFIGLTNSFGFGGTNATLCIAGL
# Sequence of UniProt Q92621 (Q92621 whole entry, looked up): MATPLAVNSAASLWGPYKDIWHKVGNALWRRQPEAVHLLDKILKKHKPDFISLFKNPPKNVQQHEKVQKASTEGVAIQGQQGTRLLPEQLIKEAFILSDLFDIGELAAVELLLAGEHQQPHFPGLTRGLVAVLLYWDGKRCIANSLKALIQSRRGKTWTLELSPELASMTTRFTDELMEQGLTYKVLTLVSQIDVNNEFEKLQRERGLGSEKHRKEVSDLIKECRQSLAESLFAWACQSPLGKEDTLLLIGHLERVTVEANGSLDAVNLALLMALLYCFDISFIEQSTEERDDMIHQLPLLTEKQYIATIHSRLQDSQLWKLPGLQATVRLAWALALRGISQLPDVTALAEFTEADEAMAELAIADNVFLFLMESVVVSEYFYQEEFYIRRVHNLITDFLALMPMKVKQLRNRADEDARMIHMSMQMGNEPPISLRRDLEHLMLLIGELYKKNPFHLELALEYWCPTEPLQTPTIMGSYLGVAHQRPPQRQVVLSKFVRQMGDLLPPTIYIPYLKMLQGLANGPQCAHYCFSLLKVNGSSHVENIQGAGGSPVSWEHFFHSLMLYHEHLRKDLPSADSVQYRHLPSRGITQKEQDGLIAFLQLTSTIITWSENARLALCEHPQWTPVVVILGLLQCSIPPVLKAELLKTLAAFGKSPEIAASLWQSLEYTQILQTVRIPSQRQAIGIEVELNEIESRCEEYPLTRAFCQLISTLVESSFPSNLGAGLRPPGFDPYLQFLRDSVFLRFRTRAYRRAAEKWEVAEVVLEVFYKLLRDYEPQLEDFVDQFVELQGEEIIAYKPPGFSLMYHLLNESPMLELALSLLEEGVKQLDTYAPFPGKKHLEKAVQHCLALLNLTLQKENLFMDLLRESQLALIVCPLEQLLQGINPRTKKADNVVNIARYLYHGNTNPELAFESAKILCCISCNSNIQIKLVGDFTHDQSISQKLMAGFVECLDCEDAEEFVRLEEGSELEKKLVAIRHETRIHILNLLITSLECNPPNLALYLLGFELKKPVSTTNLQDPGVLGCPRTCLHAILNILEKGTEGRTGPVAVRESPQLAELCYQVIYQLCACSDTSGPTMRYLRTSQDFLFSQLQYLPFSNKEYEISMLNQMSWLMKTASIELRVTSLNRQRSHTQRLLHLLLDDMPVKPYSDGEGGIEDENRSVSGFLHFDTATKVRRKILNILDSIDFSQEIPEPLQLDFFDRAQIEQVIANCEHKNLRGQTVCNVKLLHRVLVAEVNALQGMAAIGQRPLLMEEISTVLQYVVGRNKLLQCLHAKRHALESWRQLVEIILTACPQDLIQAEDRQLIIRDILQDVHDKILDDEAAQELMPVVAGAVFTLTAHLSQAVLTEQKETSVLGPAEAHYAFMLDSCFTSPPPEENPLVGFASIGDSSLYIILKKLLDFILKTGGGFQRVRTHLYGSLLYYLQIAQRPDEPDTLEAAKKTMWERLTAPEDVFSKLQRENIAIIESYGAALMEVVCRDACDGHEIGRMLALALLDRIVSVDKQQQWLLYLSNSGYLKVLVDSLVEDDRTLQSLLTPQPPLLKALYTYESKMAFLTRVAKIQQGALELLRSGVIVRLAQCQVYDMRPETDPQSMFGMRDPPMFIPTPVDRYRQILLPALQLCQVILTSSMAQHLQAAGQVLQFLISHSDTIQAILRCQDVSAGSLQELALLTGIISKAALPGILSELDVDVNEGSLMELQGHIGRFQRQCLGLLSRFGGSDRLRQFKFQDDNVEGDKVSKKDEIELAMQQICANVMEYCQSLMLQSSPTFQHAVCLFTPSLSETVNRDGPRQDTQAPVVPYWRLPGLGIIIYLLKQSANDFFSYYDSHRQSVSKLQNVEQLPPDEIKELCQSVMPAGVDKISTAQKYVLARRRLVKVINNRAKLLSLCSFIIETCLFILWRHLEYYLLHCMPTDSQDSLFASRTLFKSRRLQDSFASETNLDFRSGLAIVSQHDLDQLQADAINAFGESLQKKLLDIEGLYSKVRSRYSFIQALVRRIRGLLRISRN
# Sequence of UniProt Q15003 (Q15003 whole entry, looked up): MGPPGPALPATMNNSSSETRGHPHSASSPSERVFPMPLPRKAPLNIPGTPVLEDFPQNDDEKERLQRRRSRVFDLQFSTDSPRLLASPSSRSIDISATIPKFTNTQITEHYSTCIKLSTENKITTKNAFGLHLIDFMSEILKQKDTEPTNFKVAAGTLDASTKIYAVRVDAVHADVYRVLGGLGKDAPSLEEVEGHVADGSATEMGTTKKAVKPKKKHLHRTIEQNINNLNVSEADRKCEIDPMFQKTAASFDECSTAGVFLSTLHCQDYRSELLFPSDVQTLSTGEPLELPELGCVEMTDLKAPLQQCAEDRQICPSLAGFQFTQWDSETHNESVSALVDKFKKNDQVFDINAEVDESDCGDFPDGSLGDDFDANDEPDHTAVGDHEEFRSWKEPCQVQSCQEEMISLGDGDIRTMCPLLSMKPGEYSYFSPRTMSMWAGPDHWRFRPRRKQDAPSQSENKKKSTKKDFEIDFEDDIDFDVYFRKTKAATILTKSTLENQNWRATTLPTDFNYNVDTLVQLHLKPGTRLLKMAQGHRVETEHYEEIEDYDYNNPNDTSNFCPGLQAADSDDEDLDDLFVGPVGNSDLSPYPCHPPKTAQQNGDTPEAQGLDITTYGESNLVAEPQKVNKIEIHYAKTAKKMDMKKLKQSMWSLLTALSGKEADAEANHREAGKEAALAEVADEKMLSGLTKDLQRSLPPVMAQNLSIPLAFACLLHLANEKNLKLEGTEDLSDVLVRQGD
# Sequence of UniProt Q9HBL8 (Q9HBL8 whole entry, looked up): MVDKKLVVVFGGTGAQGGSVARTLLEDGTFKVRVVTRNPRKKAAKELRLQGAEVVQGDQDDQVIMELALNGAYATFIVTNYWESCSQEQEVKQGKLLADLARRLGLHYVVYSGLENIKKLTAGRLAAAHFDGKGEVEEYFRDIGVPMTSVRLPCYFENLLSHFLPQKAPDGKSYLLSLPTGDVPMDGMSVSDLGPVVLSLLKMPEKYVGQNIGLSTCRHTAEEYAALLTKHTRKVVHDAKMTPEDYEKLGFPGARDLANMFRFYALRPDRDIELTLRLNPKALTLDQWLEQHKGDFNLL
# Sequence of UniProt Q9HAN9 (Q9HAN9 whole entry, looked up): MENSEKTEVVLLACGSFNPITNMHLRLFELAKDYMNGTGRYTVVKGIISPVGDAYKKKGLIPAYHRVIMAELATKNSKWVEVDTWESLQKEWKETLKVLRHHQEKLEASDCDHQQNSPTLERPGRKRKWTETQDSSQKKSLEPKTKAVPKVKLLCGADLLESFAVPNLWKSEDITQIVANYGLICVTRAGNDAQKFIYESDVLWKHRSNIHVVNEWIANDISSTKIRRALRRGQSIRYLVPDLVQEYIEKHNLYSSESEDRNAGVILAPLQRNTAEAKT
# Sequence of UniProt Q13469 (Q13469 whole entry, looked up): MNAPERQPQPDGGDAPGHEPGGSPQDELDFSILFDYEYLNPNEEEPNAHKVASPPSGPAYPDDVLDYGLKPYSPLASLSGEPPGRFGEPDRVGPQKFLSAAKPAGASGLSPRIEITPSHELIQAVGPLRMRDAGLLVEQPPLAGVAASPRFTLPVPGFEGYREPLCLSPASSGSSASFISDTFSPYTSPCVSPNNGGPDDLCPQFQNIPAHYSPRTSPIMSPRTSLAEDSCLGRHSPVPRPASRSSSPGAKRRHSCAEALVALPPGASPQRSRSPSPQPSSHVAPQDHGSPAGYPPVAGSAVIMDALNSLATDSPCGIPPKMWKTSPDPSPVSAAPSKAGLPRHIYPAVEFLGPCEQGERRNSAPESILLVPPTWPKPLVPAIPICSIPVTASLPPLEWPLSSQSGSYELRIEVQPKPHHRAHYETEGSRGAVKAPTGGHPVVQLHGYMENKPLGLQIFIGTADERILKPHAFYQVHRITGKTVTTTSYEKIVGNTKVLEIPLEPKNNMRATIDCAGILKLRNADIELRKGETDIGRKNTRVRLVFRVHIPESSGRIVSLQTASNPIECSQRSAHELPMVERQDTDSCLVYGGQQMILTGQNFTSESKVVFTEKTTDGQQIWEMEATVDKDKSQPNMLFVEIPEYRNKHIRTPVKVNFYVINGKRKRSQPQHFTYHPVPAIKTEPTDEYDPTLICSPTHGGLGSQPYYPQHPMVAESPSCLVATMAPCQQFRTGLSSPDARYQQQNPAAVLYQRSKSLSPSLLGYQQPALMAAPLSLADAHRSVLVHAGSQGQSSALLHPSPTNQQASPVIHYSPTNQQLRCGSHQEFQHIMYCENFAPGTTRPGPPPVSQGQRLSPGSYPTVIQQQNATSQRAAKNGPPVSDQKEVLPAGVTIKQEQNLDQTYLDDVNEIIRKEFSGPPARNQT
row,Target,log2 fold change
1,NOB1 (UniProt Q9ULX3),-0.022
2,MRPS25 (UniProt P82663),-0.097
3,NACC1 (UniProt Q96RE7),-0.055
4,NEMP1 (UniProt O14524),-0.001
5,MTHFD1 (UniProt P11586),0.004
6,OXSM (UniProt Q9NWU1),0.095
7,MT-ATP6 (UniProt P00846),0.253
8,OTUD4 (UniProt Q01804),-0.031
9,MRPL50 (UniProt Q8N5N7),0.148
10,NFATC2 (UniProt Q13469),-0.128
11,NUP205 (UniProt Q92621),-0.003
12,MRPS24 (UniProt Q96EL2),-0.153
13,MINK1 (UniProt Q8N4C8),-0.052
14,NUP85 (UniProt Q9BW27),0.027
15,NOP56 (UniProt O00567),-0.034
16,P4HA2 (UniProt O15460),0.002
17,NCAPH (UniProt Q15003),0.001
18,MRPS15 (UniProt P82914),-0.134
19,"NA, A0A096LPI6",0.05
20,NQO1 (UniProt P15559),-0.076

row,Target,log2 fold change
1,NIBAN1 (UniProt Q9BZQ8),-0.051
2,MPHOSPH10 (UniProt O00566),-0.123
3,NCAPD2 (UniProt Q15021),-0.052
4,NFATC2IP (UniProt Q8NCF5),0.065
5,NARS2 (UniProt Q96I59),-0.004
6,NMT2 (UniProt O60551),-0.031
7,MTHFS (UniProt P49914),-0.023
8,NUCKS1 (UniProt Q9H1E3),0.006
9,MYH11 isoform 2 (UniProt P35749),0.069
10,NUP160 (UniProt Q12769),0.155
11,NDUFA12 (UniProt Q9UI09),0.029
12,NUDT21 (UniProt O43809),0.028
13,NCOA7 (UniProt Q8NI08),-0.05
14,MON2 isoform 5 (UniProt Q7Z3U7),-0.089
15,NMRAL1 (UniProt Q9HBL8),0.115
16,NMNAT1 (UniProt Q9HAN9),-0.044
17,MND1 (UniProt Q9BWT6),0.006
18,NUDT16 (UniProt Q96DE0),0.063
19,NGLY1 (UniProt Q96IV0),-0.04

# Compound: CN1CCN(c2nc(C3=C(c4c[nH]c5ccccc45)C(=O)NC3=O)c3ccccc3n2)CC1 [sotrastaurin]
# Assay: as above
# Method in brief: as §1
row,Target,log2 fold change
1,NOB1 (UniProt Q9ULX3),-0.092
2,MRPS25 (UniProt P82663),-0.059
3,NACC1 (UniProt Q96RE7),-0.141
4,NEMP1 (UniProt O14524),-0.012
5,MTHFD1 (UniProt P11586),0.018
6,OXSM (UniProt Q9NWU1),0.067
7,MT-ATP6 (UniProt P00846),-0.059
8,OTUD4 (UniProt Q01804),-0.017
9,MRPL50 (UniProt Q8N5N7),-0.048
10,NFATC2 (UniProt Q13469),-0.166
11,NUP205 (UniProt Q92621),-0.057
12,MRPS24 (UniProt Q96EL2),-0.124
13,MINK1 (UniProt Q8N4C8),-0.009
14,NUP85 (UniProt Q9BW27),-0.026
15,NOP56 (UniProt O00567),0.018
16,P4HA2 (UniProt O15460),-0.033
17,NCAPH (UniProt Q15003),-0.15
18,MRPS15 (UniProt P82914),-0.079
19,"NA, A0A096LPI6",0.017
20,NQO1 (UniProt P15559),-0.002

row,Target,log2 fold change
1,NIBAN1 (UniProt Q9BZQ8),-0.086
2,MPHOSPH10 (UniProt O00566),-0.061
3,NCAPD2 (UniProt Q15021),-0.145
4,NFATC2IP (UniProt Q8NCF5),-0.033
5,NARS2 (UniProt Q96I59),0.03
6,NMT2 (UniProt O60551),0.007
7,MTHFS (UniProt P49914),-0.017
8,NUCKS1 (UniProt Q9H1E3),0.075
9,MYH11 isoform 2 (UniProt P35749),-0.024
10,NUP160 (UniProt Q12769),-0.141
11,NDUFA12 (UniProt Q9UI09),-0.017
12,NUDT21 (UniProt O43809),0.024
13,NCOA7 (UniProt Q8NI08),-0.074
14,MON2 isoform 5 (UniProt Q7Z3U7),-0.001
15,NMRAL1 (UniProt Q9HBL8),0.028
16,NMNAT1 (UniProt Q9HAN9),-0.033
17,MND1 (UniProt Q9BWT6),0.036
18,NUDT16 (UniProt Q96DE0),-0.031
19,NGLY1 (UniProt Q96IV0),-0.135
